PubChem BioAssay (NCI)
About 79,000 compounds went through this panel and 15% of them were active in at least one assay; those are over-represented in the sample as a whole. The source made the active and inactive calls. Rule as the data show it: active = growth inhibition above about 70%; inactive = the rest.

Legend:
[1] = NCI Yeast Anticancer Drug Screen. Data for the rad52 strain (AID 147);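 also: 0% = growth of vehicle-treated control cultures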; settings: S. cerevisiae rad52 mutant growth inhibition, hits give high values
Outline: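 Compounds are applied to a genetically defined yeast strain lacking normal DNA damage repair, and inhibition of growth is expressed relative to cultures given vehicle only.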

[2] = NCI Yeast Anticancer Drug Screen. Data for the wt1 strain (AID 149);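 also: 0% = growth of vehicle-treated wt1 cultures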; settings: S. cerevisiae wt1 strain (SPY 50644) growth inhibition, hits give high values
Outline: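 wt1 yeast, compound-treated; % growth inhibition vs vehicle control.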

[3] = NCI Yeast Anticancer Drug Screen. Data for the rad50EPP+ strain (AID 151);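 also: 0% = growth of vehicle-treated control cultures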; settings: S. cerevisiae rad50 mutant strain, hits give high values
Outline: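 Compounds were applied to the rad50EPP+ yeast strain, which bears a defined DNA repair alteration, and growth inhibition was determined relative to vehicle-treated cultures.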

[4] = NCI Yeast Anticancer Drug Screen. Data for the rad50 strain (AID 155);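 also: 0% = growth of vehicle-only cultures of the same strain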; settings: S. cerevisiae rad50 strain growth inhibition, hits give high values
Outline: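 Genetically altered yeast (DNA repair pathway); compound treatment; growth inhibition vs vehicle ctrl.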

[5] = NCI Yeast Anticancer Drug Screen. Data for the mec2-1 strain (AID 157); settings: S. cerevisiae mec2-1 strain, hits give high values
Outline: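 Strain: mec2-1 (DNA repair/cell cycle alteration). Compound exposure, then growth measured; inhibition expressed relative to vehicle.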

[6] = NCI Yeast Anticancer Drug Screen. Data for the rad14 strain (AID 159);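 also: 0% = growth of vehicle-treated control cultures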; settings: S. cerevisiae rad14 strain growth inhibition, hits give high values
Outline: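 Test compounds were applied to a repair-deficient yeast strain. Its growth was then compared with that of cultures given vehicle alone, and inhibition was expressed relative to those controls.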

[7] = NCI Yeast Anticancer Drug Screen. Data for the sgs1 mgt1 strain (AID 161);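 also: 0% = growth of cultures given vehicle only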; settings: S. cerevisiae sgs1 mgt1 strain, hits give high values
Outline: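 Read-out: growth inhibition vs vehicle controls. Cells: mutant yeast strain deficient in DNA damage repair.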

[8] = NCI Yeast Anticancer Drug Screen. Data for the CLN2oe strain (AID 163);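 also: 0% = growth of vehicle-only control cultures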; settings: S. cerevisiae CLN2oe strain, hits give high values
Outline: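 Growth of a genetically modified yeast strain is measured after compound exposure and compared with cultures given vehicle alone.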

[9] = NCI Yeast Anticancer Drug Screen. Data for the cln2 rad14 strain (AID 165);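 also: 0% = growth equal to vehicle treated cultures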; settings: S. cerevisiae cln2 rad14 strain, hits give high values
Outline: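 Compounds are applied to the cln2 rad14 yeast strain, and growth is then compared with that of vehicle-treated cultures to give inhibition.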

[10] = NCI Yeast Anticancer Drug Screen. Data for the bub3 strain (AID 167); settings: S. cerevisiae bub3 mutant strain, hits give high values
Outline: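 Yeast carrying a defined mutation is treated with each compound, and growth is compared with that of vehicle-exposed cells to give inhibition.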

[11] = NCI Yeast Anticancer Drug Screen. Data for the wt2 strain (AID 169);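 also: 0% = growth of vehicle-treated yeast cultures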; settings: S. cerevisiae wt2 strain growth inhibition, hits give high values
Outline: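 This strain belongs to a panel of yeast strains with defined genetic alterations in DNA damage repair or cell cycle control. Compounds are applied, and growth inhibition is measured against vehicle-treated cultures.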

[12] = NCI Yeast Anticancer Drug Screen. Data for the mlh1 strain (AID 171);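 also: 0% = growth of vehicle-treated control cultures of the same strain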; settings: S. cerevisiae mlh1 strain growth inhibition, hits give high values
Outline: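 Growth of the mutant yeast strain after compound exposure, expressed as inhibition relative to vehicle-only controls.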

[13] = NCI Yeast Anticancer Drug Screen. Data for the sgs1 strain (AID 173);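 also: 0% = growth of vehicle-only control cultures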; settings: S. cerevisiae sgs1 mutant, hits give high values
Outline: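 Growth of a yeast strain bearing a defined genetic alteration is measured after compound treatment. Inhibition is expressed relative to vehicle-only controls.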

[14] = NCI Yeast Anticancer Drug Screen. Data for the mlh1 rad18 strain (AID 175); settings: S. cerevisiae mlh1 rad18 strain growth inhibition, hits give high values
Outline: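 Read-out is yeast growth inhibition, calculated against vehicle-only controls. The compound was applied to a strain engineered with DNA damage repair alterations.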

[15] = NCI Yeast Anticancer Drug Screen. Data for the rad18 strain (AID 177); settings: S. cerevisiae rad18 mutant growth inhibition, hits give high values
Outline: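 Growth of the mutant yeast strain after compound exposure, normalised to vehicle-only cultures.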

[16] = NCI Yeast Anticancer Drug Screen. Data for the mgt1 strain (AID 153); settings: S. cerevisiae mgt1 mutant growth inhibition, hits give high values
Outline: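 Strain: mgt1 yeast, one of a set carrying defined DNA damage repair or cell cycle control alterations. Compound-treated growth compared with vehicle.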

[17] = at 5.0 µM (retest, dose inferred, filed as 0.5)
[18] = at 50.0 µM (retest, dose inferred, filed as 5.0)

Measured: growth inhibition

CN(C)CC1=Nc2cccc3cccc(c23)N1
active: [4]; at 50.0 µM 90.8% | [4]; at 100.0 µM 79% | [5]; at 50.0 µM 87.4% | [5]; at 100.0 µM 85% | [6]; at 100.0 µM 88% | [7]; at 50.0 µM 88.6% | [10]; at 50.0 µM 90% | [10]; at 100.0 µM 85% | [12]; at 100.0 µM 87% | [14]; at 50.0 µM 90.2% | [15]; at 100.0 µM 70%
inactive: [1]; at 1.2 µM -4% | [1]; at 3.7 µM -6% | [1]; at 11.0 µM -10% | [1]; at 33.0 µM 2% | [1]; at 100.0 µM 60% | [2]; at 1.2 µM 2% | [2]; at 3.7 µM -5% | [2]; at 11.0 µM -6% | [2]; at 33.0 µM -4% | [2]; at 100.0 µM 21% | [3]; at 1.2 µM -2% | [3]; at 3.7 µM -3% | [3]; at 11.0 µM -2% | [3]; at 33.0 µM -8% | [3]; at 100.0 µM 13% | [4]; at 1.2 µM -7% | [4]; at 3.7 µM 1% | [4]; [17] -17% | [4]; at 11.0 µM 4% | [4]; at 33.0 µM 51% | [4]; [18] 30% | [5]; at 1.2 µM -3% | [5]; at 3.7 µM -3% | [5]; [17] -12% | [5]; at 11.0 µM -5% | [5]; at 33.0 µM 3% | [5]; [18] 17% | [6]; at 1.2 µM -2% | [6]; at 3.7 µM 0% | [6]; at 11.0 µM 1% | [6]; at 33.0 µM 51% | [7]; [17] -21% | [7]; [18] 41% | [8]; at 1.2 µM -4% | [8]; at 3.7 µM -8% | [8]; at 11.0 µM 5% | [8]; at 33.0 µM 3% | [8]; at 100.0 µM 61% | [9]; [17] -39% | [9]; [18] -16% | [9]; at 50.0 µM 6.8% | [10]; at 1.2 µM -5% | [10]; at 3.7 µM -4% | [10]; [17] -26% | [10]; at 11.0 µM -3% | [10]; at 33.0 µM 17% | [10]; [18] 58% | [11]; at 1.2 µM -2% | [11]; at 3.7 µM -5% | [11]; at 11.0 µM -6% | [11]; at 33.0 µM 10% | [11]; at 100.0 µM 64% | [12]; at 1.2 µM 0% | [12]; at 3.7 µM -12% | [12]; at 11.0 µM -5% | [12]; at 33.0 µM 24% | [13]; at 1.2 µM -1% | [13]; at 3.7 µM -5% | [13]; at 11.0 µM -5% | [13]; at 33.0 µM 7% | [13]; at 100.0 µM 68% | [14]; [17] -32% | [14]; [18] 46% | [15]; at 1.2 µM -3% | [15]; at 3.7 µM -20% | [15]; at 11.0 µM -14% | [15]; at 33.0 µM 1%

NCCOc1ccc(/C(=C(/Cl)c2ccccc2)c2ccccc2)cc1
active: [1]; at 33.0 µM 98% | [1]; at 100.0 µM 96% | [2]; at 33.0 µM 98% | [2]; at 100.0 µM 97% | [3]; at 33.0 µM 97% | [3]; at 100.0 µM 96% | [16]; at 33.0 µM 98% | [16]; at 100.0 µM 96% | [4]; at 33.0 µM 99% | [4]; [18] 98% | [4]; at 50.0 µM 85.5% | [4]; at 100.0 µM 96% | [5]; at 33.0 µM 98% | [5]; [18] 99% | [5]; at 50.0 µM 93.8% | [5]; at 100.0 µM 97% | [7]; [18] 98% | [7]; at 50.0 µM 92.7% | [8]; at 33.0 µM 98% | [8]; at 100.0 µM 96% | [9]; [18] 98% | [9]; at 50.0 µM 92.2% | [10]; at 33.0 µM 99% | [10]; [18] 98% | [10]; at 50.0 µM 91.8% | [10]; at 100.0 µM 96% | [11]; at 33.0 µM 98% | [11]; at 100.0 µM 97% | [12]; at 33.0 µM 99% | [12]; at 100.0 µM 97% | [13]; at 33.0 µM 99% | [13]; at 100.0 µM 97% | [14]; [18] 98% | [14]; at 50.0 µM 88.7% | [15]; at 33.0 µM 99% | [15]; at 100.0 µM 97%
inactive: [1]; at 1.2 µM -10% | [1]; at 3.7 µM -15% | [1]; at 11.0 µM 23% | [2]; at 1.2 µM 1% | [2]; at 3.7 µM -4% | [2]; at 11.0 µM 5% | [3]; at 1.2 µM 0% | [3]; at 3.7 µM 9% | [3]; at 11.0 µM 15% | [16]; at 1.2 µM -6% | [16]; at 3.7 µM -7% | [16]; at 11.0 µM 13% | [4]; at 1.2 µM -3% | [4]; at 3.7 µM 3% | [4]; [17] 17% | [4]; at 11.0 µM 39% | [5]; at 1.2 µM -5% | [5]; at 3.7 µM -17% | [5]; [17] 7% | [5]; at 11.0 µM 11% | [7]; [17] 7% | [8]; at 1.2 µM 18% | [8]; at 3.7 µM 12% | [8]; at 11.0 µM 36% | [9]; [17] 37% | [10]; at 1.2 µM 0% | [10]; at 3.7 µM -35% | [10]; [17] -11% | [10]; at 11.0 µM 14% | [11]; at 1.2 µM -4% | [11]; at 3.7 µM 0% | [11]; at 11.0 µM 2% | [12]; at 1.2 µM 18% | [12]; at 3.7 µM 10% | [12]; at 11.0 µM 34% | [13]; at 1.2 µM 26% | [13]; at 3.7 µM 23% | [13]; at 11.0 µM 55% | [14]; [17] -1% | [15]; at 1.2 µM 16% | [15]; at 3.7 µM 29% | [15]; at 11.0 µM 30%
